Assay outcomes: PubChem BioAssay, Broad Institute
ID4 binder = binders of human ID4 protein | P47928 | small molecule microarray, Flag-ID4 binding, fluorescence F/B | calls only | hit rate 1.2% among 31,000 | AID 624137; call rule not given here;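 note: a binder raises fluorescence above local background on the spot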
STK33 kin inh = inhibitors of human STK33 kinase; AID 2322; ADP-Glo luminescence, MBP substrate; Q9BYT3; hit rate 0.44% among 27,000; inhibition, % at 12.5 µM; in the data active = inhibition above about 20%
Target sequence (Q9BYT3 whole entry, looked up): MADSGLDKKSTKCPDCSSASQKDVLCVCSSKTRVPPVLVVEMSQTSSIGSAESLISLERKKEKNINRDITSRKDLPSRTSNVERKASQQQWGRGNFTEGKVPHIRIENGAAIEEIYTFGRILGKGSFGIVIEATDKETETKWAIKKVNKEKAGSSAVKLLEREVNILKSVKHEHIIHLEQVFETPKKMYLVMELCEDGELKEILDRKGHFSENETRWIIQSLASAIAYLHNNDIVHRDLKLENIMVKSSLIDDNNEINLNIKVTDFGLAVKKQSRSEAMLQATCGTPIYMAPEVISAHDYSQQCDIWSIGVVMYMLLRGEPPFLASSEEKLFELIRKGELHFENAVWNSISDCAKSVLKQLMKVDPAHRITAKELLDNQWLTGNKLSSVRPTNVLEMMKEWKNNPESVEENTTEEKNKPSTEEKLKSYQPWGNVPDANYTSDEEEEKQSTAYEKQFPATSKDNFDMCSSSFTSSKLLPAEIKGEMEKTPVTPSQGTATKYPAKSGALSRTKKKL
mut p53 react = re-activators of the mutant p53 pathway | activation, % at 9.98 µM | hit rate 1.5% among 28,000 | SW480 PUMA-promoter luciferase, p53 mutant reactivation; in the data active = activation above about 52%
The depositor's hits bear a star; i = inactive; ? = inconclusive; · = no result shown; + = active, no number. Hits are enriched below; roughly 2% of the tested compounds scored in any of these assays.

SMILES | ID4 binder | STK33 kin inh | mut p53 react
COc1ccccc1C1=NOC(Cn2c(NCc3ccccc3)nc3c2c(=O)n(C)c(=O)n3C)C1 (configuration not stated) | + | 3 | 5
O=C(CSc1nnc(-c2ccc(Cl)cc2)n1-c1ccc(F)cc1)N1CCOCC1 | i | -3 | 0
CC(C)(C)C1CCc2c(sc(NC(=O)COc3ccc(Cl)cc3)c2C(N)=O)C1 (configuration not stated) | i | -1 | -2
COc1ccc(NC(=O)c2ccc(OC(C)C(=O)O)cc2)cc1Cl (configuration not stated) | + | -1 | 9
CCn1nc(C)c(N=Cc2ccc(N(C)C)c(Br)c2)c1C | i | · | -2
Cc1noc(C)c1NC(=O)N(C)C[C@H]1Oc2ccc(NC(=O)Nc3ccc(F)cc3)cc2CC(=O)N([C@H](C)CO)C[C@H]1C | + | -1 | -1
O=C1c2ccccc2S(=O)(=O)N1CCCCN1CCN(c2ncccn2)CC1 | + | · | -3
C[C@H](CO)N1C[C@H](C)[C@H](CN(C)C(=O)Nc2ccc3c(c2)OCO3)Oc2c(NC(=O)Nc3ccc4c(c3)OCO4)cccc2C1=O | · | · | -2
CC(Oc1ccc(C(C)(C)C)cc1)c1nc(-c2ccccn2)no1 (configuration not stated) | i | -2 | 9
COc1cc(C2OCC3C(c4cc(OC)c(OC)c(OC)c4)OCC23)cc(OC)c1OC (configuration not stated) | i | -2 | -7
COc1ccc(NC(=O)CSc2nnc(N)s2)c(OC)c1 | i | 3 | 6
CSc1nc2ccc(S(=O)(=O)NCCOc3ccc(Cl)cc3)cc2s1 | i | 0 | 1
COc1ccc(OC)c(NC(=O)c2ccc(CSc3nnc(C)s3)cc2)c1 | i | 0 | 62*
CNC[C@H]1OCCCC[C@@H](C)Oc2ccc(NS(=O)(=O)c3cccs3)cc2C(=O)N([C@H](C)CO)C[C@H]1C | i | · | 4
c1cc(-c2cnn3cc(-c4ccc(OCCN5CCCCC5)cc4)cnc23)ccn1 | + | · | -60
CC(C)c1ccc(OCC(=O)Nc2ccccc2C#N)c(Br)c1 | i | -3 | 130*
Cc1cc(C)c(C#N)c(SCC(=O)Nc2cc(C(F)(F)F)ccc2Cl)n1 | i | -1 | 21
COc1ccc(OCCCSc2ncccn2)cc1 | i | 6 | 126*
COc1ccc(OC)c(NC(=O)CNC(=O)c2ccc(Cl)cc2)c1 | i | 1 | 16
O=C(O)c1cn(C2CC2)c2cc(N3CCNCC3)c(F)cc2c1=O | i | -2 | ·
O=C(O)CCC(NC(=O)c1ccc(I)cc1)C(=O)O (configuration not stated) | i | 4 | -8
C[C@H]1CN([C@@H](C)CO)C(=O)c2cc(NS(=O)(=O)c3cn(C)cn3)ccc2O[C@@H]1CN(C)Cc1ccccc1 | + | · | 4
CNC[C@@H]1Oc2ccc(NS(C)(=O)=O)cc2C(=O)N([C@@H](C)CO)C[C@H]1C | + | · | 8
C/C=C(/C)C(=O)O[C@H]1[C@H](OC(=O)/C(C)=C\C)[C@]2(CO)[C@H](O)C[C@]3(C)C(=CCC4[C@@]5(C)CC[C@H](OC6OC(C(=O)O)C(O)C(OC7OC(C)C(O)C(OC8OC(CO)C(O)C(O)C8O)C7O)C6O)C(C)(C)C5CC[C@]43C)[C@@H]2CC1(C)C (some centres not stated) | · | -3 | ·
CCOC(=O)c1c(NC(=O)COc2ccccc2Cl)sc2c1CCCC2 | i | 1 | 9
SMILES | ID4 binder | STK33 kin inh | mut p53 react
COCCOC(=O)N1C(=O)[C@@]2(c3ccccc31)[C@H](c1ccccc1OCCO)N1[C@H](c3ccccc3)[C@H](c3ccccc3)OC(=O)[C@H]1[C@@H]2C(N)=O | + | 8 | ·
Cc1cc(C)c(NS(=O)(=O)c2ccc(NC(=O)c3nc4nc(C)cc(C(F)F)n4n3)cc2)c(C)c1 | i | -3 | 12
COc1ccccc1NC(=O)CSc1nc2ccc([N+](=O)[O-])cc2[nH]1 | i | 1 | 10
CNc1nc(Oc2ccc(=O)[nH]n2)nc(N2CCOCC2)n1 | i | -2 | 10
COc1cccc(NC(=O)COc2ccccc2C(=O)O)c1 | i | 13 | -8
Cn1nnnc1SCC(=O)Nc1ccc(F)c(F)c1 | i | 1 | 22
O=C(Nc1cccc(O)c1)c1cc(S(=O)(=O)N2CCOCC2)ccc1Cl | i | -4 | -3
O=C(CC1NC2CCCCC2NC1=O)Nc1ccc([N+](=O)[O-])cc1 (configuration not stated) | i | 9 | 3
NC(=O)CN1CCN(CCN2C(=O)c3cccc4cccc(c34)C2=O)CC1 | + | -1 | 75*
COc1ccc(-c2cc(=O)c3c(O)c(OC)c(O)c(OC)c3o2)cc1 | · | 12 | 58*
COC(=O)COc1ccc(NC(=O)c2ccc(NC(C)=O)cc2)cc1 | i | 0 | -9
O=C(CSc1nc2ccccc2[nH]1)Nc1ccc(Br)cc1Cl | i | 0 | 0
COc1ccc(OC)c(NC(=O)CSc2nc(C)cc(=O)[nH]2)c1 | i | 10 | 1
COc1ccc(OC(C)C(=O)NCC2CCCO2)cc1 (configuration not stated) | i | -1 | -4
Cc1cccc(OCC(=O)Nc2cccc(-c3nnc(-c4ccccc4)o3)c2)c1 | i | 8 | 91*
C[C@H]1CN([C@@H](C)CO)C(=O)c2cccc(NC(=O)c3cnccn3)c2O[C@@H]1CN(C)C(=O)Nc1ccccc1 | + | · | 0
O=C(COc1ccc(Cl)cc1)Nc1ccc2nn(-c3ccc(F)cc3)nc2c1 | i | 4 | 41
Cc1nc2nc(NCc3cccc([N+](=O)[O-])c3)[nH]n2c(=O)c1Cc1ccccc1 | i | 1 | 9
O=C(CC(C(=O)O)N1CCCCC1)Nc1cccc(Cl)c1 (configuration not stated) | i | 2 | -3
COc1ccccc1-c1nnc(SCC(=O)c2ccc(NC(C)=O)cc2)o1 | i | 5 | ?
COc1cc(O[C@@H]2O[C@H](CO[C@H]3OC[C@](O)(CO)[C@H]3O)[C@@H](O)[C@H](O)[C@H]2O)cc(OC)c1OC | i | -3 | ·
O=C(O)c1cc(NC(=O)C2CCCO2)cc(NC(=O)C2CCCO2)c1 (configuration not stated) | + | 0 | -7
COc1ccccc1CNc1nc2nc(C)cc(C)n2n1 | i | 4 | -2
O=C(CC1NC(=O)NC1=O)Nc1ccc(F)cc1 (configuration not stated) | i | -7 | -2
CN(C)c1c(F)cc(C(=O)NC(=O)NC2=NCCS2)cc1F | i | · | 61*
SMILES | ID4 binder | STK33 kin inh | mut p53 react
CCc1ccc(OCC(=O)Nc2cccc3ncccc23)cc1 | i | 0 | 7
CNC[C@@H]1Oc2ccc(NC(=O)Nc3c(C)noc3C)cc2CC(=O)N([C@H](C)CO)C[C@H]1C | + | · | 13
C[C@H](CO)N1C[C@H](C)[C@@H](CN(C)Cc2ccccc2C(=O)O)Oc2ncc(C3=CCCCC3)cc2C1=O | + | · | 11
COc1ccc([N+](=O)[O-])cc1NC(=O)CN(c1ccc(I)cc1)S(C)(=O)=O | i | 0 | -16
O=C(O)/C=C/C(=O)N(Cc1ccccc1)Cc1ccccc1 | i | · | 4
COc1ccc(-c2nc3ccccc3s2)cc1NC(=O)COc1cccc(C)c1 | i | 4 | 66*
Cc1sc(NC(=O)c2cnccn2)c(C(N)=O)c1-c1ccccc1 | i | 4 | 99*
Cc1ccccc1OCC(=O)NC(=S)Nc1ccccc1-c1nc2ccccc2s1 | i | -5 | 2
O=C(NCc1cccnc1)c1cccc(NC(=O)c2ccco2)c1 | + | -1 | -2
CCOC(NC(=O)Nc1ccc(Br)cc1)(C(F)(F)F)C(F)(F)F | · | -1 | ·
Cc1cc(Br)ccc1NC(=O)CSc1ncn(-c2ccccc2)n1 | i | -1 | -4
Cc1nnc(SCc2nc(N)nc(Nc3ccccc3)n2)s1 | i | -1 | 23
O=C(NCCc1c[nH]c2ccccc12)Nc1cccc2ccccc12 | i | 4 | 13
